From PubChem
The list is not random: actives were taken first. Their share in the collection is about 22%.
CYP2C9 inh – human CYP2C9 inhibition; CYP2C9 Supersomes, luciferin-H conversion, luminescence; inhibition, % at 5 µM; P11712; hit rate 20% among 96,000; AID 777;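 active = blocking of liver enzyme CYP2C9 beyond about 50% at 5 µM, limit read from the data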
Target sequence (P11712 whole entry, looked up): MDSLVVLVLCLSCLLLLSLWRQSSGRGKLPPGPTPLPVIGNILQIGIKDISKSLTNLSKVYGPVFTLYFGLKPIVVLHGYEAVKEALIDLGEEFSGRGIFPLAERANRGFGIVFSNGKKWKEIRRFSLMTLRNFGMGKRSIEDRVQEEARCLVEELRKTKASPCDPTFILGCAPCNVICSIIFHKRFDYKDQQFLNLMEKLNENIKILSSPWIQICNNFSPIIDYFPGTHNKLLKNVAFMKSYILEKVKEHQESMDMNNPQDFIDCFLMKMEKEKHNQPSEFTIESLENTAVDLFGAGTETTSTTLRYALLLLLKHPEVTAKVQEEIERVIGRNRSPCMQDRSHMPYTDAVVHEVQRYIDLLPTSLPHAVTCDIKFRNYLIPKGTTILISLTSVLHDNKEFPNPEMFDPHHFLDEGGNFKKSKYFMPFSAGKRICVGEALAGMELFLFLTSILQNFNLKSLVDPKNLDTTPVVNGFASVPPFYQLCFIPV
CYP2C19 inh – inhibitors of human CYP2C19; CYP2C19 Supersomes, luciferin-H EGE luminescence, 30 min; P33261; hit rate 21% among 96,000; inhibition, % at 5 µM;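 active = CYP2C19 inhibition above a set limit at 5 µM in the primary screen, cut at about 50% in these data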
cytoskel mod – alters cytoskeleton assembly in HUVEC cells; HUVEC TNFa F-actin phalloidin imaging, high content; inhibition, % at 2 µM; hit rate 0.18% among 91,000; AID 836;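 active = inhibition above the batch mean plus 3 SD and confirmed as a hit by visual image inspection, cut at about 30% in these data, passing the limit was not always enough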
E-sel TNF inh – blocks E-selectin expression induced by TNF alpha. HUVEC TNFa-induced E-selectin immunofluorescence, high content. inhibition, % at 2 µM. hit rate 0.71% among 120,000. AID 1246;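 active = inhibition above the batch mean plus 3 SD, and confirmed as a hit on visual image review, cut at about 43% in these data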
CYP2C19 activ – increases human CYP2C19 enzyme activity; P33261; recombinant CYP2C19, luciferin-H EGE luminescence; active compounds read high; 0 = fully inhibited enzyme, 1 = untreated enzyme; activation factor at 5 µM; 96,000 tested, under 10 active;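 active = activation factor of at least 2 at 5 µM in the primary screen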
CYP2C9 activ – CYP2C9 (human) activation; recombinant CYP2C9, luciferin-H conversion, luminescence; active compounds read high; factor 1 = untreated enzyme, 0 = blocked; activation factor at 5 µM; hit rate 1.4% among 96,000;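 active = activation factor of 2 or more for CYP2C9 at a 5 µM dose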
Numbers stand for hits; i = inactive; nt = no result shown.

SMILES	CYP2C9 inh	CYP2C19 inh	cytoskel mod	E-sel TNF inh	CYP2C19 activ	CYP2C9 activ
CCOC(=O)COc1ccc(S(=O)(=O)N2CCN(c3ccccc3F)CC2)cc1	81	68	i	i	i	i
CC1CCCCC1NC(=O)COC(=O)/C=C/c1ccc2c(c1)OCO2 (stereo not drawn)	nt	nt	nt	i	nt	nt
O=C(Nc1cccc(OC(F)(F)F)c1)c1ccc(Br)o1	i	89	i	i	i	i
COc1cc(/C=N/NC(=O)c2ccc(-n3cccc3)cc2)ccc1O	nt	nt	nt	i	nt	nt
C=CCN1C(=O)CSc2ccc(C(=O)N3CCC(C)CC3)cc21	i	i	i	i	i	i
CC(C)(C)CC(C)(C)NCC(O)COc1ccc2c(c1)CCC2 (stereo not drawn)	nt	nt	i	nt	nt	nt
CC(=O)N1N=C(c2cccc([N+](=O)[O-])c2)OC1c1ccccc1Cl (stereo not drawn)	85.5	62.5	i	i	i	i
COc1ccc(OC)c(CN2CCN(Cc3cccc4ccccc34)CC2)c1	nt	nt	nt	i	nt	nt
Cc1ccccc1CSc1n[nH]c(NS(=O)(=O)c2ccccc2)n1	i	i	i	i	i	i
Cc1cc2c(c(=O)n1CCN(C)C)C(c1ccc(Cl)cc1)C(C#N)=C(N)O2 (stereo not drawn)	i	i	i	i	i	i
CCOc1cc(C(=O)Nc2ccc(S(=O)(=O)N3CCOCC3)cc2)cc(OCC)c1OCC	i	i	i	i	i	i
CCCCCCn1c(SCC(=O)Nc2cc(C)on2)nc2ccccc2c1=O	71	i	i	i	i	i
COC(=O)c1cccc(Nc2nc3ccccc3nc2C)c1	i	i	i	i	i	i
CCOc1ccc(C(=O)c2ccncc2)cc1	75	87	i	i	i	i
O=C(c1cccs1)N1CCC(N2CCN(c3ccccc3)CC2)CC1	i	i	nt	i	i	i
Cn1c(-c2ccc(F)cc2)cnc1SCC(=O)N1CCCCC1	i	62	i	i	i	i
N#CC1=C(SCC(=O)NC2CC2)NC(=O)C(C#N)C12CCCCC2 (stereo not drawn)	68	i	i	nt	i	i
CC(C)(C)NC(=O)COc1ccc(CNCc2cccnc2)cc1	nt	nt	nt	i	nt	nt
Cc1oc(-c2ccccc2Cl)nc1Cn1cccc1C1=NC(c2ccccc2)CO1 (stereo not drawn)	75	i	i	i	i	i
COc1ccc(N/N=C(\C=N\O)C(=O)c2ccc(OC)cc2)cc1	88.2	74.8	nt	i	i	i
O=C(NCS(=O)(=O)c1ccccc1)c1ccccc1	i	70.3	i	nt	i	i
Cc1cc(-c2nnco2)c(C)n1-c1ccc(F)cc1	i	58	i	nt	i	i
COc1ccc(S(=O)(=O)N2CCCCCC2)cc1N(C)S(=O)(=O)c1ccc(Cl)cc1	i	i	i	i	i	i
O=C(CCl)c1ccc(Cc2ncc(C(F)(F)F)cc2Cl)s1	i	i	i	i	i	i
COc1ccc(CN=C2NC(=O)CC(C(=O)Nc3ccc(Cl)cc3)S2)cc1 (stereo not drawn)	nt	nt	nt	i	nt	nt
SMILES	CYP2C9 inh	CYP2C19 inh	cytoskel mod	E-sel TNF inh	CYP2C19 activ	CYP2C9 activ
O=S(=O)(c1ccc(Oc2ccc(Br)cc2)cc1)N1CCOCC1	64	75	i	i	i	i
CCOc1cc(/C=N/NC(=O)Cn2nc([N+](=O)[O-])cc2C)cc(Br)c1OCc1ccccc1C	70	i	i	i	i	i
CCOC(=O)C1=C(C)Nc2[nH]c(=O)[nH]c(=O)c2C1c1cccs1 (stereo not drawn)	nt	nt	nt	i	nt	nt
Cc1nc2c(C(=O)N3CCOCC3)cnn2c(C)c1Cc1ccc(Cl)cc1	i	i	i	i	i	i
Cc1cc(Cl)c(S(=O)(=O)Nc2cc(S(=O)(=O)N3CCOCC3)ccc2F)cc1OCC(N)=O	nt	nt	nt	i	nt	nt
Clc1ccc(-n2nnnc2-c2ccccc2)cc1	61	98	nt	i	i	i
Cc1ccc(CCNC(=O)C2CCN(c3nn4c(=O)cc(C)nc4s3)CC2)cc1	i	i	nt	nt	i	i
CC1(C)CC(=O)C2=C(C1)OC(N)=C(C#N)C21C(=O)N(Cc2ccccc2Cl)c2ccccc21 (stereo not drawn)	94	86	i	i	i	i
CC1Cn2c(nc3c2c(=O)[nH]c(=O)n3C)O1 (stereo not drawn)	i	i	i	i	i	i
NC(=O)c1cc(Br)cc2c3c([nH]c12)CCCC3	i	i	i	i	i	i
CC(=O)NNC(=S)NC(=O)c1cccc([N+](=O)[O-])c1	nt	nt	nt	i	nt	nt
CCOC(=O)c1ccc(N2CSC3=C(C#N)C(c4cccs4)CC(=O)N3C2)cc1 (stereo not drawn)	94	90	i	nt	i	i
Cc1ccc(CNC(=O)CN(C)S(=O)(=O)c2cccc3nsnc23)cc1	i	59.2	i	nt	i	i
COc1cccc(OC)c1OCCCCCc1c(C)n[nH]c1C	i	85.6	i	i	i	i
CC1(C)C=Cc2c(c3ccccc3[nH]c2=O)O1	i	i	i	i	i	i
CCN(CC)S(=O)(=O)c1ccc(N2CCCC2)c(C(=O)OCC(=O)/C(C#N)=C(\C)N)c1	82	80	i	i	i	i
CCOC(=O)N1CCC(NC(=O)c2cc(S(=O)(=O)N3CCc4ccccc43)cn2C)CC1	i	i	i	nt	i	i
Cc1ccc2oc(-c3cccc(NC(=O)c4ccc(Br)o4)c3)nc2c1	53	i	i	i	i	i
S=C(Nc1ccccc1)N1N=CCC1c1ccccc1 (stereo not drawn)	i	66	i	i	i	i
COc1cc(/C=C2\SC(=S)N(Nc3ncc(C(F)(F)F)cc3Cl)C2=O)ccc1O	52	54	i	i	i	i
COc1cccc(CNc2cccc3cccnc23)c1O	i	81	i	i	i	2.2
COc1ccc(C(=O)N(CC(=O)NC(C)(C)C)c2ccc3c(c2)OCCO3)cc1OC	i	i	i	i	i	i
COc1ccc(C2SCC(=O)N2c2c(C)n(C)n(-c3ccccc3)c2=O)c(OC)c1 (stereo not drawn)	i	55.3	i	i	i	i
CCn1c(N)c(C(=O)NC)sc1=S	50.0	52.2	nt	nt	i	i
COc1ccc(NC(=O)CCNC(C)=O)cc1NS(=O)(=O)c1ccc(F)cc1	i	52	nt	i	i	i
SMILES	CYP2C9 inh	CYP2C19 inh	cytoskel mod	E-sel TNF inh	CYP2C19 activ	CYP2C9 activ
Cc1ccc(NS(=O)(=O)c2ccc(Cl)c(C(=O)O)c2)cc1S(=O)(=O)N1CCOCC1	nt	nt	nt	i	nt	nt
Cc1cc(C)n(-c2nc3ccccc3nc2N2CCOCC2)n1	nt	nt	nt	i	nt	nt
CCOc1ncccc1C(=O)OCC(=O)NCCc1ccc(OC)cc1	58	81	nt	i	i	i
O=C(CSCc1ccccc1)N/N=C/c1ccccc1OCc1ccccc1	60	i	i	i	i	i
CC1CCC(NC(=O)c2ccc(CNc3c(NC4CCCCC4)c(=O)c3=O)cc2)CC1 (stereo not drawn)	nt	nt	nt	i	nt	nt
CC(C)Oc1ccc(C(CC(=O)O)NC(=O)C2CCCCC2)cc1 (stereo not drawn)	i	i	i	nt	i	i
COc1ccc(C(=O)NCCc2nnc(SCC(=O)Nc3ccc(Br)cc3)n2C)cc1	65.3	i	i	i	i	i
CCOc1cccc2cc(C(N)=O)c(=NCc3ccccc3)oc12	i	i	i	i	i	i
C=CCNc1sc(C(=O)C(C)(C)C)c(N)c1C#N	i	i	nt	i	i	i
COc1ccccc1CNC(=O)C1CC(c2ccccc2[N+](=O)[O-])=NO1 (stereo not drawn)	i	i	i	i	i	2.8
CC(C)(C)C(=O)C(Cc1ccccc1)n1cncn1 (stereo not drawn)	56.0	i	i	i	i	i
O=C(CSc1nnc2scc(-c3ccc(Cl)cc3)n12)NCc1ccc2c(c1)OCO2	i	i	i	i	i	i
